Measured values from PubChem BioAssay.
Several values for one entry are separate records, joined by “and”; a condition that tells them apart may be missing. Equal values may be shown once. Activity calls are given as the source filed them.

Assays:
Albumin (Bos taurus) = Albumin (Bos taurus) (UniProt P02769); test: bovine serum albumin binders on microarray, profiling panel, artefact control for SMM control protein annotation, biochemical, small-molecule microarray, Alexa647 label, 635/667 nm fluorescence (AID 1118); conditions: BSA-A647 binding, fluorescence 635 nm, higher = more signal;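 further: score merges 667 nm emission intensity and signal-to-noise per printed compound spot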
[1] = small-molecule microarray binders of probe aXIP, primary screen, biochemical, NeuroSMM set, 635/667 nm fluorescence (AID 1119); conditions: higher = more signal, called active from +8 up or from −8 down;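 further: probe is the protein aXip251-270 applied at 1 µg/mL to compound-printed slides; binding of probe to printed compounds measured as 667 nm fluorescence plus signal to noise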
[2] = small-molecule binders of probe aNOTCH3, primary screen, biochemical, small-molecule microarray, 635/667 nm fluorescence (AID 1120); conditions: higher = more signal;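 further: probe is a biotin-tagged antibody raised against NOTCH3 rather than NOTCH3 protein; score merges spot fluorescence near 667 nm with spot signal to noise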
[3] = small-molecule binders of probe aNOTCH2, primary screen, biochemical, small-molecule microarray, 635/667 nm fluorescence (AID 1121); conditions: higher = more signal;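 further: score merges feature fluorescence read at 667 nm with its signal to noise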
[4] = target: Carbonic anhydrase 2 (Homo sapiens) (UniProt P00918); test: CAII small-molecule binders, profiling panel, biochemical, small-molecule microarray, Alexa647-labelled CAII (AID 1122); conditions: CAII-A647 binding fluorescence, higher = more signal
[5] = COS7 lysate on small-molecule microarray, probe aHis, 635 nm (AID 1123); conditions: COS7 cell lysate, fluorescence, higher = more signal;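 further: z-score combines 667nm fluorescence intensity with signal-to-noise per printed compound spot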
[6] = compound binding in COS7 lysate, probe aLAP1, primary screen, cell lysate, small-molecule microarray (AID 1124); conditions: probe aLAP1, fluorescence, higher = more signal;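 further: lysate comes from COS7 cells expressing LAP1 and is applied at 0.3 µg/mL; score merges spot fluorescence near 667 nm with signal-to-noise over triplicate slides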
Sam68 (KHDRBS1) = test: Sam68 small-molecule binders, primary screen, biochemical, small-molecule microarray, 635 nm fluorescence (AID 1125); conditions: small-molecule microarray binding, higher = more signal;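 further: score merges 667 nm channel intensity with signal to noise over triplicate slides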
[7] = test system: Chordin-like protein 2 (CHRDL2); test: CHRDL2 small-molecule binders, primary screen, biochemical, small-molecule microarray, 635 nm fluorescence (AID 1126); conditions: small-molecule microarray binding, fluorescence 635 nm; higher = more signal;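 further: printed compound slides probed with Chrdl2 protein at 4 µg/mL for 1 h at 4 C; score merges 667 nm emission intensity with signal to noise over three replicate slides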
[8] = target: Concanavalin-A (Canavalia ensiformis) (UniProt P02866); test: ConA small-molecule binders, primary screen, artefact control for SMM control protein annotation, biochemical, small-molecule microarray, Alexa647 label, 635 nm (AID 1127); conditions: ConA-A647 binding fluorescence, higher = more signal;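 further: z combines 667 nm emission intensity with signal-to-noise across three replicate slides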
Chain of Concanavalin-A (Canavalia ensiformis) (P02866 whole entry, looked up): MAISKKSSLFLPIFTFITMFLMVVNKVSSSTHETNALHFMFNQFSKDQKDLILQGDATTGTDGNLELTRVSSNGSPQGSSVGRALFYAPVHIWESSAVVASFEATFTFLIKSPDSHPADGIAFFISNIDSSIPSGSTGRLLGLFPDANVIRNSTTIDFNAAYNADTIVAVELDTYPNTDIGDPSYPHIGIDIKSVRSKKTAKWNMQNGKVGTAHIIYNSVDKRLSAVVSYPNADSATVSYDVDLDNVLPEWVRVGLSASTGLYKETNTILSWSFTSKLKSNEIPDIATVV

Chain of Albumin (Bos taurus) (P02769 whole entry, looked up): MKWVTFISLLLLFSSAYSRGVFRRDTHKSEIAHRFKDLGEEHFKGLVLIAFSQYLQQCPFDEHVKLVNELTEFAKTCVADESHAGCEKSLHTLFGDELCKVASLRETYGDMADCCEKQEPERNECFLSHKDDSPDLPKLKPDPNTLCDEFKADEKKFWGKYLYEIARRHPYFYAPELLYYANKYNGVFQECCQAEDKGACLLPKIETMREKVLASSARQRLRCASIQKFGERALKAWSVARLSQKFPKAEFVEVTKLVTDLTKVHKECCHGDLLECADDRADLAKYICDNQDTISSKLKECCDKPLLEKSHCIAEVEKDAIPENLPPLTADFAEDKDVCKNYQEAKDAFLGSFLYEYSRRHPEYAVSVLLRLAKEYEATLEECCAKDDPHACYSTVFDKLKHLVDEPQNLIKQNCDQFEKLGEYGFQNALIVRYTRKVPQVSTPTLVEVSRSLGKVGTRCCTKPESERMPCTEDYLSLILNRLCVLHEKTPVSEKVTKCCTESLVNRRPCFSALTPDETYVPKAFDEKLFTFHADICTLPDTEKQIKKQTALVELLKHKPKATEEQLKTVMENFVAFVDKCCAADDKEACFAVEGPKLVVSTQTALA

| Compound | composite z-score (Albumin (Bos taurus)) | composite Z-score [1] | composite z-score [2] | composite z-score [3] | composite z-score [4] | composite z-score [5] | composite z-score [6] | composite z-score (Sam68 (KHDRBS1)) | composite z-score [7] | composite z-score [8] |
| --- | --- | --- | --- | --- | --- | --- | --- | --- | --- | --- |
| COC(=O)C1=C(C)N(Cc2ccccc2)C2=C(C(=O)c3ccccc3)[C@H](c3ccccc3)[C@@](O)(C(=O)OC)C(=O)N2[C@@H]1c1ccccc1 | 0.388 and 0.0897 | -0.174 (inactive) and -0.441 (inactive) | 0.177 and -0.0265 | 0.0929 and -0.171 | 0.0303 and -0.0063 | -0.224 and 0.306 | 0.0568 and 0.016 | 0.928 and 0.821 | 0.275 and 0.455 | 0.914 and 0.37 |
| Cc1cc2c(nc1C)CCCN2CC(O)CN1CCCc2nc(-c3ccc(Br)cc3)ccc21 (stereo not given) | -0.473 and 0.163 | 2.2 (inactive) and 4.49 (inactive) | 0.569 and 0.969 | 0.174 and 0.519 | 0.492 and 0.401 | 0.531 and 1.25 | 0.741 and 0.489 | 1.29 | 0.955 and 1.08 | 0.975 and 1.03 |
| C[N+](C)(C)CCCCCCNC(=O)[C@H]1C[C@H]2C(=O)N[C@@H](CCCC[N+](C)(C)C)C(=O)N2[C@H]1c1ccc(O)cc1 | -1.56 and 0.119 | -0.232 (inactive) and 0.577 (inactive) | -0.0359 and -0.0947 | -0.136 and -0.0651 | 0.142 and 0.718 | 0.186 and 0.951 | -0.149 and -0.179 | 0.0061 and 0.117 | 0.823 and 0.178 | -0.341 and -0.163 |
| C=CCN(CCCC)C(=O)C1N(CCOCCO)C(=O)C2C(C(=O)O)C3C=CC21O3 (stereo not given) | -0.994 and -2.32 | 0.0673 (inactive) and 0.289 (inactive) | -0.372 and -0.457 | -0.211 and -0.185 | 1.01 and 0.811 | 0.806 and -0.742 | 0.675 and 0.0426 | -1.11 and -1.43 | -1.67 and -1.1 | -0.268 and -1.9 |
| COC(=O)C1=C(C)N(Cc2ccccc2)C2=C3C(=O)CCC[C@@H]3[C@@](O)(C(=O)OC)C(=O)N2[C@@H]1c1ccccc1 | 0.0476 and 0.354 | -0.0521 (inactive) and -0.191 (inactive) | -0.0077 and 0.178 | -0.125 and -0.114 | 0.362 and 0.0465 | 0.0949 and 0.111 | -0.0012 and 0.0654 | 0.368 and -0.0561 | 0.674 and 0.24 | 0.596 and -0.917 |
| C=CC[C@@H](O)c1ccc(OCCO)cc1 | -0.155 and -0.308 | 0.0022 (inactive) and 0.259 (inactive) | -0.506 and -0.643 | -0.222 and -0.176 | 0.492 and 0.807 | -0.638 and -0.478 | -0.585 and -0.612 | -0.813 and -0.661 | -1.56 and -1.81 | -0.831 and -1.48 |
| C=CC[C@@H](O)c1ccc(O)c(F)c1 | 0.27 and 0.242 | 0.276 (inactive) and 0.895 (inactive) | -0.478 and -0.553 | -0.214 and -0.196 | 0.818 and 0.758 | -0.301 and -0.323 | -0.0711 and -0.495 | -0.601 and -0.896 | -1.22 and -1.15 | -1.51 and -1.15 |
| CC(C)=NOC[C@@H](O)COCc1ccco1 | -0.206 | 1.56 (inactive) | -0.0328 | -0.132 | -0.637 | -0.115 | -0.353 | -2.3 | 0.397 | -0.703 |
